Compounds with a hit are over-represented: about 2.9% of the library has one in this group of screens.
HEK293 cAMP ctrl: raises cAMP in parental HEK293 cells, TSHR agonist counter-screen | parental HEK293 CNG cAMP sensor, membrane potential fluorescence | Potency, µM (series often up to 57.1 µM), for inactives: at the top dose activation, most hits filed as activators | 73,000 compounds, 2.5% hits | AID 938; active means well fitted activation curve with a large enough effect; inconclusive means small, poorly fitted or top-dose-only effect; inactive means no such curve, though single readings can be large or run the other way; further: % of control where 0% means no effect; nearly all actives have a fitted effect of over 55% in size
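Parental HEK 293 cells stably expressing a modified CNG channel (no TSHR) report cAMP rise as membrane depolarization. Membrane potential dye with 100 uM RO 20-1724 was loaded for 60 min at room temperature, then compound added for 30 min; fluorescence read at 590 nm.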
TSHR ag: activates the human thyroid stimulating hormone receptor. P16473. HEK293-CNG-TSHR cells (CNG channel as cAMP sensor), membrane potential dye, cAMP. Potency, µM (titrated, usually from 57.1 µM), inactives show at the highest dose activation, most hits filed as activators. 73,000 compounds, 0.48% hits. AID 926; active means well fitted activation curve with a large enough effect in the main read-out, with a control signal flat, not every such curve was filed as active; inconclusive means small, poorly fitted or top-dose-only effect, or a change in a side signal; inactive means no such curve, though single readings can be large or run the other way; % of control where 0% means no effect;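 further: the control signal comes from parental cells without the receptor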
Target sequence (P16473 whole entry, looked up): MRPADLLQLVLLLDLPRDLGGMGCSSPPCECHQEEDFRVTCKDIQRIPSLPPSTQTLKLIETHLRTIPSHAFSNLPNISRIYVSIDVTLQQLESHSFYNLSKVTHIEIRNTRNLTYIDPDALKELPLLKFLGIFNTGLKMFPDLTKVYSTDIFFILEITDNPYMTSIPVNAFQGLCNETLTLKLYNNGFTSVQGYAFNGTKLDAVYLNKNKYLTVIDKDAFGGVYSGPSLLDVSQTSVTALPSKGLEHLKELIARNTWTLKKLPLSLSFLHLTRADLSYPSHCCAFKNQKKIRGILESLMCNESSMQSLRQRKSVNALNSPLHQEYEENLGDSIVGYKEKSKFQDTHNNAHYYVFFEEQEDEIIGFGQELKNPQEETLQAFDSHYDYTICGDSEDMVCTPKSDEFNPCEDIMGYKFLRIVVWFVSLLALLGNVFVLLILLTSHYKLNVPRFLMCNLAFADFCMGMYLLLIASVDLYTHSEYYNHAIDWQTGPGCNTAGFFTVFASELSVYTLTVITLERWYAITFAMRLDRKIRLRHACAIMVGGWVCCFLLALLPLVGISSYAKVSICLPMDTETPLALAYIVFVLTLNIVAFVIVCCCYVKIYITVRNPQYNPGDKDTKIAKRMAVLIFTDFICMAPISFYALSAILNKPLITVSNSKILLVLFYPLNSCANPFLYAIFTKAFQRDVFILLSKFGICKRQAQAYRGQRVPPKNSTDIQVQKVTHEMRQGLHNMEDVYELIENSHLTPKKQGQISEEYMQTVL
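HEK 293 cells stably expressing TSHR and a modified CNG channel, with CNG-only parental cells as counterscreen, were preloaded 60 min at room temperature with membrane potential dye containing 100 uM RO 20-1724. Compound exposure was 30 min, and depolarization was read as fluorescence at 590 nm.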
Active calls of the source: *; [ ] = remark or other dose. Potency means the concentration at half of the fitted maximal effect.

`CC1(C)S[C@@H]2[C@H](NC(=O)C3(N)CCCCC3)C(=O)N2[C@@H]1C(=O)O` gave HEK293 cAMP ctrl 5.6%[11.4 µM] and TSHR ag -5.8%[11.4 µM].
CCOC(=O)CSC1=C(C#N)C(c2ccccc2)C(C(C)=O)=C(C)N1 (stereo unspecified) was read as HEK293 cAMP ctrl 20.4% and TSHR ag -7.0%.
`COc1ccccc1N=c1oc2cc(O)ccc2cc1C(N)=O` gave HEK293 cAMP ctrl 4.7%.
Screening COc1ccccc1NC(=O)Cn1nc(C(F)(F)F)c2c1CCCC2 returned HEK293 cAMP ctrl 20µM* and TSHR ag inconclusive.
`CN[C@]1(C)[C@@H]2CC[C@@H](C2)C1(C)C` gave HEK293 cAMP ctrl -7.0% and TSHR ag 4.3%.
Cc1ccccc1N=C(N)Nc1ccccc1C was read as HEK293 cAMP ctrl 15.8µM* and TSHR ag inconclusive.
Nc1ncnc2c1ncn2[C@@H]1O[C@@H](CO)[C@H](O)[C@H]1O was read as HEK293 cAMP ctrl 6.5%[25.6 µM] and TSHR ag -19.3%[25.6 µM].
For Cc1ccc(S(=O)(=O)N[C@@H](CCc2ccccc2)CC(=O)C(C)(C)C)cc1 the results were HEK293 cAMP ctrl 16.4%[11.4 µM] and TSHR ag 15.6%[11.4 µM].
CN(C)Cc1ccccc1-c1nc(N(C)Cc2ccco2)c2ccccc2n1 was read as HEK293 cAMP ctrl 12.6µM* and TSHR ag inconclusive.
For Cc1ccccc1N1OC2C(=O)N(c3ccc(F)cc3)C(=O)C2C1c1ccccn1 (stereo unspecified) the results were HEK293 cAMP ctrl 20µM* and TSHR ag inconclusive.
Screening Cc1ccc(-c2csc(=S)n2CC(=O)OCC(=O)NCc2ccco2)cc1 returned HEK293 cAMP ctrl 31.6µM* and TSHR ag inconclusive.
Screening CCN(c1ccccc1)c1cc(NC)[n+](C)c(C)n1 returned HEK293 cAMP ctrl 31.6µM* and TSHR ag inconclusive.
Screening O=C(O)/C(Cc1cn[nH]n1)=N\O returned HEK293 cAMP ctrl 9.6%[11.4 µM] and TSHR ag -0.1%[11.4 µM].
Cn1c(=O)c2c(nc(CN3CCN(c4cccc(Cl)c4)CC3)n2CCc2ccccc2)n(C)c1=O was read as HEK293 cAMP ctrl 7.94µM* and TSHR ag inconclusive.
`COCC#Cc1ccc(C2NC(C(=O)O)CCC2C)cc1` (stereo unspecified) gave HEK293 cAMP ctrl -2.5%[11.4 µM] and TSHR ag -4.9%[11.4 µM].
`COc1ccccc1-c1cncnc1-n1ccnc1` gave HEK293 cAMP ctrl -5.5% and TSHR ag -1.7%.
For CC(=O)N1[C@H](C)C=C[C@]1(Cc1ccccc1)C(=O)NCc1cc(F)cc(C(F)(F)F)c1 the results were HEK293 cAMP ctrl 22.6% and TSHR ag 17.8%.
`COc1ccccc1OCc1nc(C#N)c(N2CC(C)CC(C)C2)o1` (stereo unspecified) gave HEK293 cAMP ctrl 12.6µM* and TSHR ag inconclusive.
For O=C(Nc1ccccc1)N1CC2(CCN(C(=O)c3cc(C(F)(F)F)cc(C(F)(F)F)c3)CC2)C1 the results were HEK293 cAMP ctrl 21.4% and TSHR ag 28.3%.
`CC(=O)NC1C(=O)N=C(SCc2ccccc2)NC1=O` (stereo unspecified) gave HEK293 cAMP ctrl 0.2% and TSHR ag 1.7%.
`CCCc1ccc(Oc2cn[nH]c2-c2ccc(O)cc2O)cc1` gave HEK293 cAMP ctrl -3.1%[11.4 µM] and TSHR ag -13.1%[11.4 µM].
Screening Cn1cccc1C(=O)N1CCC2(CCCN(C(c3ccccc3)c3ccccc3)C2)CC1 returned HEK293 cAMP ctrl 14.7% and TSHR ag 3.4%.
Cc1cccc(NC(=O)c2cc3ccccc3o2)c1 was read as HEK293 cAMP ctrl 25.1µM* and TSHR ag inconclusive.
`N=c1ccn2c(n1)O[C@@H]1[C@@H](O)[C@H](CO)O[C@H]12` gave HEK293 cAMP ctrl 4.9% and TSHR ag 4.9%.
Screening O=C(NCCN1CCCC1)c1ccc(-n2c(=O)c(=O)[nH]c3ccccc32)cc1 returned HEK293 cAMP ctrl -12.3% and TSHR ag 0.8%.
CN1/C(=C\C(=O)COC(=O)C2COc3ccccc3O2)C(C)(C)c2ccccc21 (stereo unspecified) was read as HEK293 cAMP ctrl 3.0% and TSHR ag 16.1%.
Screening COC(=O)c1ccc(OC)c(CSc2nnc(COc3ccc(OC)cc3)o2)c1 returned HEK293 cAMP ctrl 12.6µM* and TSHR ag inconclusive.
N#Cc1nc(-c2ccco2)oc1N1CCc2ccccc2C1 was read as HEK293 cAMP ctrl 25.1µM* and TSHR ag inconclusive.
Cc1cccc(C)c1OC[C@@H](N)C(C)C was read as HEK293 cAMP ctrl -1.2% and TSHR ag -3.5%.
Screening NS(=O)(=O)c1ccc(NC(=O)Nc2ccccc2F)cc1 returned HEK293 cAMP ctrl 10.7%[11.4 µM] and TSHR ag 1.7%[11.4 µM].
`O=C(OCc1nnc(-c2ccccc2)o1)c1ccco1` gave HEK293 cAMP ctrl 15.4% and TSHR ag 2.1%.
`O=C1CCC=C1[C@@H](O)CCc1ccccc1` gave HEK293 cAMP ctrl -2.7%[11.4 µM] and TSHR ag -1.1%[11.4 µM].
CCn1c2ccccc2c2nnc(SCC(=O)c3ccccc3)nc21 was read as HEK293 cAMP ctrl 5.6% and TSHR ag 11.7%.
`CCN(c1ccccc1)c1cc(C)nc2nc(C)nn12` gave HEK293 cAMP ctrl -0.1% and TSHR ag 18.6%.
Screening COc1ccccc1NC(=O)c1ccc(-c2ccccc2F)o1 returned HEK293 cAMP ctrl 25.1µM* and TSHR ag inconclusive.
CC(=O)NC1C(=O)N=C(SCC(=O)NC(C)c2ccccc2)NC1=O (stereo unspecified) was read as HEK293 cAMP ctrl 15.8µM* and TSHR ag inconclusive.
C=CCn1c(=O)c(C(=O)NCCNCC)c(O)c2ccccc21 was read as HEK293 cAMP ctrl 12.6µM* and TSHR ag inconclusive.
`COc1ccc(C(=O)CSc2nnc(Cc3ccccc3)o2)cc1` gave HEK293 cAMP ctrl 17.9%.
`COc1ccc(C(c2nnnn2C2CCCC2)N2CCC(C)CC2)cc1` (stereo unspecified) gave HEK293 cAMP ctrl 20µM* and TSHR ag inconclusive.
Screening CN1/C(=C/C(=O)c2nc(S(C)(=O)=O)ncc2Cl)C(C)(C)c2ccccc21 returned HEK293 cAMP ctrl -11.5% and TSHR ag -4.3%.
`CCC1Oc2ccc(C)cc2N(CC(=O)NCCCN2CCCCC2CC)C1=O` (stereo unspecified) gave HEK293 cAMP ctrl 10.0% and TSHR ag 16.6%.
C[N+](C)(N)Cc1nc(-c2ccc(Cl)cc2)no1 was read as HEK293 cAMP ctrl 6.7%[11.4 µM] and TSHR ag 3.0%[11.4 µM].
`OC[C@H](CCc1c[nH]c2ccccc12)c1c[nH]c2ccccc12` gave HEK293 cAMP ctrl -11.5%[11.4 µM] and TSHR ag -10.7%[11.4 µM].
`Cn1cccc1C(=O)N1CCC[C@@]2(CCN(C(c3ccccc3)c3ccccc3)C2)C1` gave HEK293 cAMP ctrl 10µM* and TSHR ag inconclusive.
Screening O=c1oc2ccccc2c(O)c1/C=N/c1nc(-c2ccc(O)c(O)c2)cs1 returned HEK293 cAMP ctrl 4.3%[11.4 µM] and TSHR ag 5.7%[11.4 µM].
`CCCNC(=O)OC[C@@H]1O[C@H](CCO/N=C(\C)CCN2CCc3nc(CC)c(CC)cc3C2)C=C[C@@H]1Oc1ccc(OC)cc1` gave HEK293 cAMP ctrl 5.8%[11.4 µM] and TSHR ag -0.4%[11.4 µM].
CC(=O)O[C@H]1C2=CO[C@H](C)[C@H]3[C@H]4C5=C([C@H](O)[C@H]6O[C@@H]6C5=O)[C@H](O[C@H]4C)[C@@]23C(=O)[C@H]2O[C@@H]21 was read as HEK293 cAMP ctrl -2.3%[11.4 µM] and TSHR ag -3.3%[11.4 µM].
`CC(=O)OCC1OC(C#Cc2ccc(C)cc2C)C=CC1OC(C)=O` (stereo unspecified) gave HEK293 cAMP ctrl 0.6%[11.4 µM] and TSHR ag 7.7%[11.4 µM].
Screening COc1ccc(C(=O)Nc2ccc(Cl)cc2C(=O)NCc2ccco2)cc1OC returned HEK293 cAMP ctrl 25.1µM* and TSHR ag inconclusive.

From PubChem BioAssay
